pS6 MEF inh: inhibitors of mTORC1 signaling in Tsc2-/- p53-/- MEF cells; 0.78% of 44,000 active; AID 493208; Tsc2-/- p53-/- MEF, phospho-rpS6 immunofluorescence/PI, 24 h; Potency, µM (highest dose often 38.3 µM), actives largely listed as inhibitors; note: nearly all actives have a fitted effect of over 50% in size
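Read-out: phospho-S6 Alexa-488 intensity over PI intensity per well, scored as % active cells using thresholds from rapamycin (7.5 nM) and DMSO controls. Tsc2-/-, p53-/- MEFs exposed to compound for 24 h; PI cell count recorded as viability.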
SKOV3 invasion: inhibitors of ovarian cancer cell adhesion and invasion in omental model. SKOV3ip1-GFP adhesion/invasion on 3D omental model, fluorescence. AID 1963576. 0.1% of 46,000 active. Potency, µM (series often up to 45.8 µM), hits mostly inhibitors; note: nearly all actives have a fitted effect of over 65% in size
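qHTS, 4-pt dose (0.36-46 umol/L); SKOV3ip1-GFP, 1,200 cells/well, no FBS; primary omental fibroblast/mesothelial co-culture 48 h pre-grown; 2 h RT + 16 h 37 C; PBS wash, 4% PFA; GFP count 488/509 nm.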
p53null 39C kill: selectivity test: cytotoxicity in p53 null cells, nonpermissive temperature. Potency, µM (top dose mostly 46.1 µM), hits mostly cytotoxic. H1299 p53-null (neo) cells, 39C, ATPlite viability, 24 h. 0.97% of 55,000 active; note: nearly all actives have a fitted effect of over 50% in size
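Concentration-response (up to 46 uM) was run for 24 h at the nonpermissive 39C on H1299-p53A138V or H1299-neo cells. ATP content was measured with ATPlite luminescence. AC50 values were Hill-modeled after normalizing between DMSO and 100 uM tamoxifen killing.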
S16 viability: toxic to S16 Pmp22-F2sN Schwann cells; S16 Pmp22-F2sN Schwann cells viability, CellTiter-Glo, 24 h; Potency, µM (highest dose often 57.5 µM), hits mostly cytotoxic; 0.48% of 43,000 active; note: nearly all actives have a fitted effect of over 65% in size
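Rat S16 Schwann reporter line, 24 h treatment with library compounds delivered at 23 nL per well. Cell viability by CellTiter-Glo luminescence.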
p53null 32C kill: kills p53 null cells at the permissive temperature; H1299-neo p53 null cells, ATP luminescence, 24 h, 32C; Potency, µM (highest dose often 46.1 µM), hits mostly cytotoxic; 0.62% of 55,000 active; AID 903; note: nearly all actives have a fitted effect of over 55% in size
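H1299-neo (p53-null) cells, 600/well, were pre-incubated overnight at 37C, then exposed to compounds at up to 46 uM for 24 hr at 32C. Viability was measured as ATP content by luminescence, and AC50 values came from Hill fits.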
PMP22 txn: modulators of PMP22 gene transcription in S16 Schwann cells | S16 Pmp22-F2sN Schwann cells (luciferase reporters placed in the Pmp22 gene), FLuc/NLuc coincidence luminescence, 24 h | Potency, µM (top dose mostly 57.5 µM), most hits filed as inhibitors | 2% of 43,000 active; active = clear falling dose curves in both reporters; inconclusive = both reporters move, but less clearly or upward; inactive = either reporter flat; the % is the NLuc reporter signal
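Schwann cells carrying the coincidence reporter were exposed to library compounds for 24 h at 37C, then lysed and read for FLuc and, after quenching, NLuc luminescence on a CCD imager.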
Hits are given with their value. Compounds with a hit are over-represented: about 3.1% of the library has one in this group of screens. Unless noted, calls come from the whole dose curve; as a rule, active = well fitted curve in the direction sought with a large enough effect; inconclusive = small, poorly fitted or top-dose-only effect, or another doubt; inactive = no such curve, though single readings can be large; an effect the other way counts as inactive or inconclusive.

Screening Cc1ccc(OC(=O)CSc2nnc(CNC(=O)c3ccccc3)o2)cc1 returned pS6 MEF inh inactive, SKOV3 invasion inactive, p53null 39C kill inactive, S16 viability inactive, p53null 32C kill inactive and PMP22 txn inactive.
Screening COc1ccc(-c2nc3ccccc3n2Cc2ccc(C(C)C)cc2)cc1 returned pS6 MEF inh inactive, SKOV3 invasion inactive, p53null 39C kill inconclusive, S16 viability inconclusive, p53null 32C kill inactive and PMP22 txn inactive.
COc1ccc(-c2nc3ccccc3n2Cc2ccc(Cl)cc2)cc1 was read as pS6 MEF inh inactive, SKOV3 invasion inactive, p53null 39C kill 4µM, S16 viability inactive, p53null 32C kill inactive and PMP22 txn inactive.
Cc1ccc(N(CC(C)C)S(=O)(=O)c2nnc(NC(=O)c3ccco3)s2)cc1 was read as pS6 MEF inh inactive, SKOV3 invasion inactive, p53null 39C kill inactive, S16 viability inactive, p53null 32C kill inactive and PMP22 txn inactive.
Screening Cc1ccc(CS(=O)(=O)c2ncc(Cl)c(C(=O)Nc3nc4ccc(C)cc4s3)n2)cc1 returned pS6 MEF inh inactive, SKOV3 invasion 25µM, p53null 39C kill inactive, S16 viability 20µM, p53null 32C kill inactive and PMP22 txn 6.5µM.
CCc1ccc(S(=O)(=O)Nc2cccc(-c3ccc(OC)nn3)c2)s1 was read as pS6 MEF inh inactive, SKOV3 invasion inactive, p53null 39C kill inactive, S16 viability inconclusive, p53null 32C kill inactive and PMP22 txn inactive.
COC(=O)Nc1ccc(-c2nc(N3CCOCC3)c3cnn(C4CCN(C(=O)OC)CC4)c3n2)cc1 was read as SKOV3 invasion inactive.
Screening CC1CCN(c2nc(-c3ccc(Br)cc3)nc3ccccc23)CC1 returned pS6 MEF inh inactive, SKOV3 invasion inactive, p53null 39C kill inactive, S16 viability inactive, p53null 32C kill inactive and PMP22 txn inactive.
For Cc1ccc(/C=C/c2nc3ccccc3[nH]2)cc1 the results were pS6 MEF inh inactive, SKOV3 invasion inconclusive, p53null 39C kill 1.6µM, S16 viability 16µM, p53null 32C kill 0.4µM and PMP22 txn inconclusive.
Screening COc1ccc(Cl)cc1C1CC(=O)Nc2cc3c(cc21)OCCO3 (stereo not given) returned pS6 MEF inh inconclusive, SKOV3 invasion inactive, p53null 39C kill inconclusive, S16 viability inconclusive, p53null 32C kill inactive and PMP22 txn 2.5µM.
Screening COc1ccc(-c2nc(SCC(=O)Nc3cccc(C(C)=O)c3)n[nH]2)cc1 returned pS6 MEF inh inactive, SKOV3 invasion inactive, p53null 39C kill 25µM, S16 viability inactive, p53null 32C kill inconclusive and PMP22 txn inactive.
Screening O=C(O)c1ccc(NC(=O)c2cc3ccccc3o2)cc1 returned pS6 MEF inh inactive, SKOV3 invasion inactive, p53null 39C kill inconclusive, S16 viability inactive, p53null 32C kill 13µM and PMP22 txn inactive.
Cc1ccc(CSc2ncc(Cl)c(C(=O)Nc3nc4ccc(C)cc4s3)n2)cc1 was read as pS6 MEF inh inactive, SKOV3 invasion inactive, p53null 39C kill inactive, S16 viability inactive, p53null 32C kill inactive and PMP22 txn inactive.
`Cc1ccc(CNC(=O)c2nc(SCc3ccc(C)cc3)ncc2Cl)cc1` gave pS6 MEF inh inactive, SKOV3 invasion inactive, p53null 39C kill inactive, S16 viability inactive, p53null 32C kill inactive and PMP22 txn inconclusive.
Cc1nc2c(C(=O)NCCc3ccc(Cl)cc3)c[nH]n2c(=O)c1Cc1ccc(Cl)cc1 was read as pS6 MEF inh inactive, SKOV3 invasion inactive, p53null 39C kill 20µM, S16 viability inactive, p53null 32C kill inconclusive and PMP22 txn inactive.
CC(C)c1ccc(NC(=O)CSC2=Nc3ccccc3C3=NC(CCC(=O)NCc4ccc(F)cc4)C(=O)N23)cc1 (stereo not given) was read as pS6 MEF inh inconclusive, SKOV3 invasion inactive, p53null 39C kill inactive, S16 viability 28µM, p53null 32C kill inactive and PMP22 txn inconclusive.
Screening CCOc1ccc(N(CC)C(=O)c2cc3c(s2)-c2ccc(Cl)cc2SC3)cc1 returned pS6 MEF inh inactive, SKOV3 invasion inactive, p53null 39C kill 10µM, S16 viability inactive, p53null 32C kill inactive and PMP22 txn inconclusive.
COc1ccc(CNC(=O)CN(c2ccccc2OC)S(=O)(=O)c2ccc(C)cc2)cc1 was read as pS6 MEF inh inactive, SKOV3 invasion inactive, p53null 39C kill inactive, S16 viability inactive, p53null 32C kill inactive and PMP22 txn inconclusive.
Cc1ccc(CNC(=O)CSc2nc3ccsc3c(=O)n2-c2ccc(Br)cc2)cc1 was read as pS6 MEF inh inactive, SKOV3 invasion inactive, p53null 39C kill inactive, S16 viability inactive, p53null 32C kill inactive and PMP22 txn inconclusive.
For CCCc1nnc(NC(=O)c2nc(S(=O)(=O)Cc3ccc(C)cc3)ncc2Cl)s1 the results were pS6 MEF inh inactive, SKOV3 invasion inconclusive, p53null 39C kill 10µM, S16 viability inconclusive, p53null 32C kill inactive and PMP22 txn inconclusive.
For Clc1ccc(CSc2nc3ncccc3[nH]2)cc1 the results were pS6 MEF inh inactive, SKOV3 invasion inactive, p53null 39C kill inconclusive, S16 viability inactive, p53null 32C kill 10µM and PMP22 txn inconclusive.
Screening Fc1ccc(N2CCN(c3ncnc4c3nc3n4CCCCC3)CC2)cc1 returned pS6 MEF inh inactive, SKOV3 invasion inactive, p53null 39C kill inactive, S16 viability inactive, p53null 32C kill inactive and PMP22 txn inconclusive.
For CCOc1cccc(C2CC(=O)Nc3cc4c(cc32)OCCO4)c1 (stereo not given) the results were pS6 MEF inh 21µM, SKOV3 invasion inactive, p53null 39C kill inactive, S16 viability inconclusive, p53null 32C kill inactive and PMP22 txn inconclusive.
CC(C)(C)OC(=O)Nc1ccc(-c2cc(C(=O)NCCCCCCC(=O)NO)no2)cc1 was read as SKOV3 invasion inactive.
Screening COc1ccc2nc(-c3ccc(N)cc3)[nH]c2c1 returned p53null 39C kill inconclusive and p53null 32C kill 12.6µM.
O=C(CN1C(=O)C2CCCCN2c2ccc(C(=O)N3CCCC3)cc21)NCc1ccccc1 (stereo not given) was read as pS6 MEF inh inactive, SKOV3 invasion inactive, p53null 39C kill inactive, S16 viability inactive, p53null 32C kill inactive and PMP22 txn inactive.
COc1ccc(Oc2nc3c(C)cccn3c(=O)c2/C=C(\C#N)c2nc3ccccc3[nH]2)cc1 was read as pS6 MEF inh 13µM, SKOV3 invasion inactive, p53null 39C kill inactive, S16 viability inactive, p53null 32C kill inactive and PMP22 txn inactive.
COc1ccc(F)cc1S(=O)(=O)Nc1cccc(-c2ccc(N3CCC(C)CC3)nn2)c1 was read as pS6 MEF inh inactive, SKOV3 invasion inactive, p53null 39C kill inconclusive and p53null 32C kill inconclusive.
O=C(Nc1ccc2oc(-c3ccc(Br)cc3)nc2c1)c1cc2ccccc2o1 was read as pS6 MEF inh inactive, SKOV3 invasion inactive, p53null 39C kill inactive, S16 viability inactive, p53null 32C kill inactive and PMP22 txn inactive.
For Cc1cnc(NC(=O)CSc2nnc(-c3ccccc3)o2)s1 the results were p53null 39C kill 14.1µM and p53null 32C kill inconclusive.
COc1ccc(N2CCN(C(=O)c3cccc(-n4c(C)nc5cccnc54)c3)CC2)cc1 was read as pS6 MEF inh inactive, SKOV3 invasion inactive, p53null 39C kill inactive, S16 viability inactive, p53null 32C kill inactive and PMP22 txn inconclusive.
